Source: PubChem (National Center for Advancing Translational Sciences (NCATS))
HTT ATP protect: cytoprotection in Huntington HTT-Q103 PC12 cell model; PC12 HTT-Q103 induced, cytoprotection, ATP luminescence, 40 h; Potency, µM (top dose mostly 56.4 µM), inactives show cytoprotection (ATP increase), usual class: activators; 230,000 compounds, 0.14% hits; AID 1471; further: potency means the concentration at half of the fitted maximal effect; % of control where 0% means no effect; nearly all actives have a fitted effect of over 45% in size
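Huntington model: PC12 line, ecdysone-inducible HTTQ103 exon1–GFP, tebufenozide 100 nM. Test articles in a dose series. Endpoint luminescence from cellular ATP.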
GALK inh: inhibitors of human galactokinase | 270,000 compounds, 0.007% hits | Potency, µM (series often up to 57.5 µM), for the others: top-dose activity change, negative = inhibition, hits mostly inhibitors | P51570 | Purified GALK, Kinase-Glo residual ATP luminescence | AID 1868; further: potency means the concentration at half of the fitted maximal effect; on the % scale 0 is the no-effect control and ±100 the full control effect
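GALK at 5 nM final was combined with compound, 35 uM ATP and 100 uM galactose in HEPES pH8.0 with MgCl2 and DTT. The reaction ran one hour at room temperature before luminescent ATP detection.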
HttQ103 aggreg: inhibitors of mutant huntingtin aggregate formation in PC12 cells; PC12 HttQ103-GFP aggregates, Acumen cytometry, 40 h; Potency, µM (doses to about 46.1 µM), without a hit: at the highest dose activity change, negative = inhibition, usual class: inhibitors; 220,000 compounds, 1.1% hits; further: potency means the concentration at half of the fitted maximal effect; on the % scale 0 is the no-effect control and ±100 the full control effect; nearly all actives have a fitted effect of over 60% in size
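PC12 cells with ecdysone-inducible HTT exon1 Q103-GFP, induced by 100 nM tebufenozide, given compounds in a concentration series. GFP aggregates (1–25 um, 6 SD above background) counted in lysates by laser-scanning cytometry, 488 nm excitation.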
PI4K2A inh: blocks human PI4K2A kinase activity. 420,000 compounds, 0.13% hits. purified PI4K2A, ADP-Glo luminescence, 1 h; hits give low values. activity change, negative = inhibition, % at 76.9 µM; in the data active means activity change below about -50%; inconclusive means mostly about -30% to -49%;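 further: -100% = wells without enzyme as full effect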
Target sequence (Q9BTU6 whole entry, looked up): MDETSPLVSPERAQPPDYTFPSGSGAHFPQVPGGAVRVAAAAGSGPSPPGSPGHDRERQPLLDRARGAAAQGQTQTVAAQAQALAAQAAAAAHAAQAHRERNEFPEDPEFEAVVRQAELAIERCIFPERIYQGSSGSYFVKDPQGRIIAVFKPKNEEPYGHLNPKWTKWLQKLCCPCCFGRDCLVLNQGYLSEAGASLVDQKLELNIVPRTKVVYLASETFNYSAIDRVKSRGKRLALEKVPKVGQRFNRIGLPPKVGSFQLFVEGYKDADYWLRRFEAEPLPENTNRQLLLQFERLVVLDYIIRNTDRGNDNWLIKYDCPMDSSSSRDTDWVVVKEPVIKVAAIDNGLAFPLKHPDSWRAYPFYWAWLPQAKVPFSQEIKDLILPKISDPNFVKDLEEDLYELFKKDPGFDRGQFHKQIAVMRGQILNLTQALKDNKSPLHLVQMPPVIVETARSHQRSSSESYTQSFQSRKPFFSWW
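PI4K2A activity was measured by ADP-Glo luminescence: enzyme (4 ug/mL stock) and phosphatidylinositol (1.2 mM stock) in Tris pH 7.5/MgCl2/EGTA/Triton X-100 buffer were reacted with ATP (300 microM stock) for one hour at ambient temperature.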
The depositor's hits bear a star; ? = inconclusive; . = no result given; ! = not active in a repeat; [ ] = remark or other dose. Shown is part of a subset that was picked to be rich in hits. Unless noted, the call rests on the fitted dose curve; in most records, active means well fitted curve in the direction sought with a large enough effect; inconclusive means small, poorly fitted or top-dose-only effect, or another doubt; inactive means no such curve, though single readings can be large; an effect the other way counts as inactive or inconclusive.

SMILES	HTT ATP protect	GALK inh	HttQ103 aggreg	PI4K2A inh
CCOC(=O)C(=O)c1csc(NC=O)n1	.	.	.	-1
O=C(Cn1c(=O)[nH]n(-c2ccccc2)c1=O)N1CCCc2ccccc21	-20%[10 µM]	0%	1.3µM*	1
CCOC(=O)CCN1C(=O)[C@H]2[C@H]3[C@H](O)[C@H](O)C/C(=N/NC(=O)OCc4ccccc4)[C@@H]3CC[C@@H]2C1=O	0%[10 µM]	.	.	.
CO[C@@H]1[C@@H](OC)[C@H](C)[C@@](O)(CC(=O)O)O[C@H]1[C@H](C)[C@H]1O[C@@]2(CC[C@@](C)([C@H]3CC[C@@](C)([C@@H]4O[C@@H]([C@H]5O[C@](C)(O)[C@H](C)C[C@@H]5C)C[C@@H]4OC4C[C@H](OC)[C@@H](OC)[C@H](C)O4)O3)O2)C[C@H](O)[C@H]1C (stereo partly specified)	.	.	.	-4
Cc1ccc2c(c1)CCCN2C(=O)c1ccco1	-17%	-3%	2.5µM*	2
C=C(C)C(=O)OCC(O)CO (stereo unspecified)	.	.	.	5
Cc1ccccc1-c1cc(C(=O)Nc2sc(C(=O)OC(C)C)c(C)c2C#N)c2ccccc2n1	-38%	-1%	4.5µM*	-10
CCCCC[C@H](O)/C=C/[C@H]1C(=O)C=C[C@@H]1C/C=C\CCCC(=O)O	5.6µM*!	.	.	.
O=c1cc(-c2ccccc2)[nH]n1-c1ccccc1	.	.	.	-8
CC(=O)CCS(=O)(=O)c1ccc(Oc2ccc(S(=O)(=O)CCC(C)=O)cc2)cc1	24%[10 µM]	0%	?	-17
CCN(CC)CCC[C@H](C)Nc1ccnc2cc(Cl)ccc12	8%[40.3 µM]	.	-10%	.
COC(=O)c1cn(NC(=O)c2cnccn2)c(=O)c2ccccc12	-44%	-1%	8.9µM*	-5
O=C(Nc1cccn2ncnc12)C(F)(F)F	-18%[10 µM]	4%	-3%	3
O=C(c1ccccc1)c1coc2c1C(=O)c1ccccc1C2=O	.	3%	?	-8
O=C(Nc1cccc(Cl)c1)OCCN1CCCC12CCC(c1ccccc1)CC2 (stereo unspecified)	.	.	.	-6
CCCCc1nc2c(c3c1C[C@H](C)OC3)CN(C(=O)N[C@@H](C)c1ccccc1)CC2	4%[10 µM]	.	.	.
Cc1ccc(CNC(=O)c2cc3c(C)nc4ccccc4c3o2)cc1	36%[10 µM]	-2%	11µM*	0
Cc1cc(N2CCN(C(c3ccccc3)c3ccccc3)CC2)n2ncnc2n1	-9%	0%	13%	-4
C[C@H]1C(=O)[C@]23C[C@H]1CC[C@H]2[C@]1(C)[C@@H](O)CC[C@@](C)(C(=O)O)[C@H]1C[C@@H]3O	.	.	.	6
CCN(CC)C(=O)c1oc2ccc(S(=O)(=O)N3CCCCCC3)cc2c1C	3%	-2%	10µM*	8
CC(=O)Nc1ccc(NC(=O)CN(c2ccc(C34CC5CC(CC(C5)C3)C4)cc2)S(C)(=O)=O)cc1	-20%	-1%	4%	-2
Cc1cccc(C)c1NC(=O)COC(=O)Cc1ccsc1	33%[10 µM]	.	20µM*	2
CCOC(=O)c1c(NC(=O)CN2CCN(C(=O)c3ccco3)CC2)sc2c1CCCC2	18%[10 µM]	-5%	25µM*	6
Cc1cccc(Nc2ncnc3nc[nH]c23)c1	-18%[10 µM]	-1%	13µM*	-13
CCN1C(=O)CC(N2CCN(c3ccc(C(=O)c4ccccc4)cc3)CC2)C1=O (stereo unspecified)	-6%	0%	11µM*	1
SMILES	HTT ATP protect	GALK inh	HttQ103 aggreg	PI4K2A inh
CC(=O)c1c(C)oc2c1C(=O)c1ccccc1C2=O	-53%[10 µM]	-1%	7.1µM*	2
CCOC(=O)c1sc(NC(=O)CSc2n[nH]c(-c3ccncc3)n2)c(C#N)c1C	-91%[10 µM]	0%	7.1µM*	-6
CCOC(=O)Cc1ccc2sc(-c3ccccc3)nc2c1	1%[10 µM]	7%	18%	-72*
Cn1nc(CC(=O)N2CCN(c3ccccc3)CC2)c2ccccc2c1=O	-10%[0.074 µM]	1%	-13%	-5
CCCCCCc1cc2cc(-c3nnc(-c4cc(OC)c(OC)c(OC)c4)o3)c(=O)oc2cc1O	-4%[10 µM]	0%	2.8µM*	6
COC(=O)c1sc(NC(=O)c2cc(-c3ccccc3)nc3ccccc23)c(C#N)c1C	-44%	-1%	2.2µM*	-11
Cc1ccc(Cl)cc1NC(=S)NCCCSC1CCCCC1	-195%	-3%	22µM*	10
C=CCN(CC=C)C(=S)NC(=O)c1ccc(OC)cc1	.	7%	.	9
COc1cc(NC(=S)N(C)C)c(OC)cc1Cl	22%[10 µM]	14%	-7%[9.22 µM]	7
C/C(=N/Nc1nc(C)cc(C)n1)c1ccc(Br)cc1	.	6%	.	1
Cc1ccc(-n2c(SCC(=O)Nc3ccc(OCc4ccccc4)cc3)nnc2-c2cnccn2)cc1	.	.	.	-5
COc1ccc(OCCn2c(NC(=O)c3ccco3)nc3ccccc32)cc1	17%	-1%	10µM*	-18
Cc1nn(C)c(Cl)c1NC(=O)OCc1ccc(Cl)cc1Cl	-15%	-3%	7.9µM*	8
O=C(CN1CCOCC1)NCc1ccccc1	-13%	0%	0.32µM*	2
O=[N+]([O-])c1ccc(OCCCN2CCC(C(O)(c3ccccc3)c3ccccc3)CC2)c(Cl)c1	.	.	.	-2
O=C(CCCC1=NS(=O)(=O)c2ccccc2N1)N1CCN(c2ccccc2Cl)CC1	.	.	.	3
O=C(OC12CCCN(C1)/C(=C/c1cccc(Cl)c1)C2)c1ccc(F)cc1 (stereo unspecified)	.	.	.	-3
CCCCCc1c(C)nc(NCc2ccccc2)[nH]c1=O	-13%[0.074 µM]	3%	32µM*	1
COc1cc2ncnc(Nc3cccc(Br)c3)c2cc1OC	-21%[1.9 µM]	.	.	.
CC1=C(C)CS(=O)N(S(=O)(=O)c2ccccc2)C1 (stereo unspecified)	?	0%	?	-13
O=C1CCC(CNc2ccccc2)N1c1ccccc1 (stereo unspecified)	.	.	.	-5
O=c1c(Cc2ccc(Cl)cc2Cl)c(O)ccn1Cc1ccc(Cl)cc1	-4%[10 µM]	0%	20µM*	2
CC(OC(=O)C1CC1)C(=O)Nc1ccc([N+](=O)[O-])cc1Cl (stereo unspecified)	3.5µM*	1%	-5%	2
CC1(C)Cc2c(sc3c2c(=N)n(Cc2ccco2)c(=O)n3Cc2ccc(Cl)cc2)CO1	-24%	3%	18µM*	0
COc1ccc(-c2cc(=O)c3ccccc3n2C)cc1	31%[10 µM]	0%	-30%	-3
COC1=CC(=O)c2c(ccc3ncnc(N)c23)C1=O	.	.	.	-58*
NC(=O)COC(=O)c1oc2ccccc2c1CSc1ccc(Cl)cc1	32%[10 µM]	.	11µM*	-1
CC(=O)N1CCN(c2ccc(NC(=O)c3ccc([N+](=O)[O-])o3)cc2Cl)CC1	.	5%	.	-2
